The results in this text go back to PubChem BioAssay (NCI).

Compounds without any hit were thinned out: in the full panel of roughly 83,000, 20% have a hit.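 Single-concentration screen, 48 h exposure, 96-well plates. Endpoint: percent growth. Below 10 = active.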 Values without a mark were called inactive. The source made the active and inactive calls.

Among the test systems are NCI-H23 lung; NCI-H226 lung; NCI-H322M lung; HOP-62 NSCLC; NCI-H460 lung; HOP-92 NSCLC; NCI-H522 lung; A549/ATCC NSCLC; 786-0 renal; COLO 205 colon.
Experiment in all cases: NCI-60 one-dose screen, 48 h (100 = growth as untreated, 0 = no growth, -100 = all killed)
What all share (conditions): 10 µM unless noted

For the compound `COC(=O)c1ccc(C)cc1`, the growth is 97.5% in the experiment with NCI-H23 lung; 106% in the experiment with NCI-H226 lung; 113% in the experiment on NCI-H322M lung; 107% in the experiment on HOP-62 NSCLC; 106% with NCI-H460 lung; 100% with HOP-92 NSCLC. For the same compound, the growth is 97.5% with NCI-H522 lung, 103% in the experiment with A549/ATCC NSCLC, 103% with 786-0 renal and 106% in the experiment with COLO 205 colon.
Consider `CCO/C=N/NC(=O)c1ccncc1`, for which the growth in the experiment with NCI-H23 lung was 102%; in the experiment with NCI-H226 lung, 106%; with NCI-H322M lung, 107%; with HOP-62 NSCLC, 103%; in the experiment on NCI-H460 lung, 104%; in the experiment with HOP-92 NSCLC it was 104%. The growth in the experiment on NCI-H522 lung is 98%; in the experiment on A549/ATCC NSCLC it was 106%; in the experiment with 786-0 renal, 105%; in the experiment with COLO 205 colon it was 110%.
In the case of `ClC1=C(Cl)C(Cl)=C(Cl)C1=Cc1ccc(Cl)cc1Cl`, the growth in the experiment with NCI-H23 lung is -53.5% (active); in the experiment with NCI-H226 lung, -33.9% (active); in the experiment on NCI-H322M lung it was 11.3%; in the experiment with HOP-62 NSCLC, 10.9%; in the experiment on NCI-H460 lung, -16.3% (active); in the experiment with HOP-92 NSCLC it was -81% (active). The growth was -22.8% (active) in the experiment on NCI-H522 lung, -38.4% (active) in the experiment on A549/ATCC NSCLC, -40.3% (active) with 786-0 renal and -34.1% (active) in the experiment on COLO 205 colon.
As to `CCSc1nnc(NC(=O)Cc2ccc(Cl)cc2)s1`, the growth is 99.1% in the experiment with NCI-H23 lung; 104% in the experiment with NCI-H226 lung; 112% with NCI-H322M lung; 102% in the experiment on HOP-62 NSCLC; 123% with NCI-H460 lung; 89.4% in the experiment with HOP-92 NSCLC. The growth in the experiment on NCI-H522 lung is 107%; in the experiment with A549/ATCC NSCLC, 106%; in the experiment on 786-0 renal, 100%; in the experiment on COLO 205 colon, 108%.
`COc1cc2c(cc1OC)C1(C)N(CC2)C(=O)OC1(C)C` (stereo not given): the growth in the experiment with NCI-H23 lung was 110%; in the experiment with NCI-H226 lung it was 92.8%; with NCI-H322M lung, 101%; with HOP-62 NSCLC, 111%; in the experiment on NCI-H460 lung, 101%; in the experiment with HOP-92 NSCLC, 101%. Besides, the growth is 100% in the experiment on NCI-H522 lung, 102% in the experiment on A549/ATCC NSCLC, 102% in the experiment with 786-0 renal and 120% in the experiment with COLO 205 colon.
As to `COc1cc(Cn2c(-c3nonc3N)nc3ccccc32)ccc1C`, the growth was 25.1% in the experiment with NCI-H23 lung; 50.3% with NCI-H226 lung; 58.8% in the experiment with NCI-H322M lung; 30.5% in the experiment with HOP-62 NSCLC; 11% with NCI-H460 lung; 39.8% in the experiment on HOP-92 NSCLC. Further, the growth in the experiment on NCI-H522 lung is -20% (active); in the experiment with A549/ATCC NSCLC, 24.2%; in the experiment with 786-0 renal, 40.3%; in the experiment on COLO 205 colon, -9.7% (active).
As to `CN(C)c1ccc(C2CC(c3ccccc3)=NN2/C=C2\SC(=O)NC2=O)cc1` (stereo not given), the growth in the experiment with NCI-H23 lung is 88.7%; in the experiment on NCI-H226 lung, 90.4%; in the experiment with NCI-H322M lung it was 87.4%; with HOP-62 NSCLC it was 94.5%; with NCI-H460 lung, 67.2%; in the experiment with HOP-92 NSCLC it was 91.5%. Moreover, the growth in the experiment on NCI-H522 lung was 90%; with A549/ATCC NSCLC it was 70.1%; with 786-0 renal, 90.5%; with COLO 205 colon it was 110%.
Turning to `O=S(=O)(NCCCNc1cc(-c2cn(-c3ccccc3)nc2-c2cccc(O)c2)ccn1)c1cccc2ccccc12`, the growth in the experiment on NCI-H23 lung is 44.9%; in the experiment on NCI-H226 lung, 38.7%; with NCI-H322M lung it was 44.3%; in the experiment on HOP-62 NSCLC it was 47.3%; in the experiment on NCI-H460 lung, 18%; with HOP-92 NSCLC, 11.8%. In addition, the growth was 44.5% in the experiment with NCI-H522 lung, 35.8% with A549/ATCC NSCLC, -9.71% (active) in the experiment with 786-0 renal and -65.5% (active) in the experiment with COLO 205 colon.
For the compound `COc1cc(NC(=O)CCl)ccc(=O)c1`, the growth with NCI-H23 lung is 53.7%; in the experiment with NCI-H226 lung, 122%; with NCI-H322M lung, 86.4%; in the experiment on HOP-62 NSCLC, 113%; in the experiment with NCI-H460 lung, 77.4%; with HOP-92 NSCLC, 79%. Besides, the growth in the experiment with NCI-H522 lung was 17.2%; in the experiment on A549/ATCC NSCLC, 84.5%; in the experiment with 786-0 renal, 106%; with COLO 205 colon, 82.6%.
`CC(=O)N1Cc2ccccc2C(C)Cc2cc(Cl)ccc21` (stereo not given): the growth in the experiment with NCI-H23 lung was 106%; with NCI-H226 lung, 117%; in the experiment with NCI-H322M lung it was 97.9%; in the experiment on HOP-62 NSCLC, 102%; with NCI-H460 lung, 105%; in the experiment on HOP-92 NSCLC, 99.3%. The growth with NCI-H522 lung was 95.8%; in the experiment on A549/ATCC NSCLC it was 96.5%; with 786-0 renal it was 95.9%; in the experiment with COLO 205 colon, 117%.
For `O=C(Nc1ccc(OCc2nnc(-c3ccc(Cl)cc3)o2)c(F)c1)Nc1ccc(Cl)c(Cl)c1`, the growth in the experiment on NCI-H23 lung is 47.3%; in the experiment with NCI-H226 lung it was 78.7%; with NCI-H322M lung, 54.7%; in the experiment on HOP-62 NSCLC, 47.5%; with NCI-H460 lung, 29.2%; with HOP-92 NSCLC, 59%. Moreover, the growth in the experiment with NCI-H522 lung was 40.4%; in the experiment on A549/ATCC NSCLC, 32.2%; in the experiment on 786-0 renal, 90%; in the experiment on COLO 205 colon, 70.3%.
For the compound `CCCCOc1nc2c(C)cccc2cc1C1CNC(=O)c2ccccc2N1` (stereo not given), the growth in the experiment on NCI-H23 lung is 80%; in the experiment with NCI-H226 lung, 89%; in the experiment on NCI-H322M lung, 105%; in the experiment with HOP-62 NSCLC, 56.2%; in the experiment on NCI-H460 lung, 56.2%; in the experiment with HOP-92 NSCLC, 62.6%. In addition, the growth was 44.8% in the experiment with NCI-H522 lung, 60.1% in the experiment on A549/ATCC NSCLC, 46.2% in the experiment with 786-0 renal and 90.8% in the experiment on COLO 205 colon.
Consider `CCOC(=O)CC(C#N)(CC(=O)OCC)C(=O)OCC`, for which the growth was 106% with NCI-H23 lung; 94.5% with NCI-H226 lung; 112% in the experiment on NCI-H322M lung; 117% in the experiment on HOP-62 NSCLC; 115% in the experiment with NCI-H460 lung; 68% in the experiment on HOP-92 NSCLC. For the same compound, the growth in the experiment with NCI-H522 lung was 114%; in the experiment with A549/ATCC NSCLC, 84.6%; in the experiment on 786-0 renal it was 104%; with COLO 205 colon, 116%.
In the case of `COc1ccc(Cn2cc(COc3cc(/C=C/C(=O)c4cc(OC)c(OC)c(OC)c4)ccc3OC)nn2)cc1`, the growth is 107% with NCI-H23 lung; 89.4% with NCI-H226 lung; 52.4% in the experiment on NCI-H322M lung; 19.2% in the experiment with HOP-62 NSCLC; 96.4% in the experiment with NCI-H460 lung; 45% in the experiment on HOP-92 NSCLC. The growth in the experiment on NCI-H522 lung is 41.6%; in the experiment with A549/ATCC NSCLC, 60.1%; in the experiment with 786-0 renal, 81%; in the experiment on COLO 205 colon, 81.9%.
